This is a sample that favours compounds with a hit; in the whole collection about 3.6% have one here.
Rango release inh: qHTS Assay for Inhibitors of RanGTP induced Rango (Ran-regulated importin-beta cargo) - Importin beta complex dissociation; Snurportin-1 (Homo sapiens) + GTP-binding nuclear protein Ran (Homo sapiens) + Importin …; Biochemical FRET Rango-importin beta, RanGTP-induced dissociation; Potency, µM (titrated, usually from 46.1 µM), for inactives: at the top dose activity change, negative = inhibition; 0.071% of 340,000 active; calls by dose curve; also: potency is read from the fitted curve at half-maximal effect; % of control where 0% means no effect; nearly all actives have a fitted effect of over 45% in size
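Compounds sat 5 min at room temperature with 0.1 uM Rango biosensor plus 0.25 uM importin beta, then FRET pre-read. RanGTP-RCC1 (0.6 uM Ran, 2mM GTP, 0.2 uM RCC1) added for 45 min, and the CFP/YFP post-read measured blocked complex dissociation.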
GCN5L2 inh: qHTS Assay for Inhibitors of GCN5L2; Histone acetyltransferase KAT2A (Homo sapiens), Q92830; GCN5L2 HAT assay, ThioGlo1 CoA-SH fluorescence; Potency, µM (highest dose often 58.9 µM), for inactives: at the top dose activity change, negative = inhibition, most hits filed as inhibitors; 0.21% of 390,000 active; AID 504327, 2011; also: potency is read from the fitted curve at half-maximal effect; % is scaled to controls: 0 for no effect and ±100 for the full control effect
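Titration-based screen in which CoA formation is detected via maleimide probe ThioGlo1 (50uM) turning fluorescent on thiol reaction; substrates H3(1-25) 75uM and acetyl-CoA 70uM, GCN5L2 20nM, 20 min incubation at room temperature.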
PLK1 PBD inh: qHTS for Inhibitors of PLK1-PDB (polo-like kinase 1 - polo-box domain): Primary Screen. Serine/threonine-protein kinase PLK1 (Homo sapiens), P53350. Plk1 PBD binding of FITC phosphopeptide, fluorescence polarization. Potency, µM, inactives show max response, negative = inhibition, hits mostly inhibitors. 2.8% of 360,000 active; also: potency is read from the fitted curve at half-maximal effect; series mostly up to about 57 µM; % is scaled to controls: 0 for no effect and ±100 for the full control effect; nearly all actives have a fitted effect of over 65% in size
VDR inh: Inhibitors of the vitamin D receptor (VDR): qHTS; AID 504847, 2011; 0.93% of 400,000 active; VDR-SRC2-3 peptide fluorescence polarization, 2 h; Potency, µM, inactives show max response, negative = inhibition, actives largely listed as inhibitors; Vitamin D3 receptor (Homo sapiens), P11473; also: potency is read from the fitted curve at half-maximal effect; % is scaled to controls: 0 for no effect and ±100 for the full control effect
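Fluorescence polarization assay of small-molecule disruption of VDR binding to coregulator peptide SRC2-3. Compounds and controls pin-transferred, then read after 2 h incubation at ambient room temperature.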
PI5P4Ka inh: qHTS for Inhibitors of phosphatidylinositol 5-phosphate 4-kinase (PI5P4K) | 1.2% of 330,000 active | max response, % | AID 652105, 2013 | PI5P4Kalpha enzyme, ADP-Glo luminescence, 60 min; hits give low values | Phosphatidylinositol 5-phosphate 4-kinase type-2 alpha (Homo sapiens), P48426; active = max response of -50% or lower; inconclusive = between -30% and -50%; inactive = -30% or higher; also: value at the top dose of about 77 µM; % is scaled to controls: 0 for no effect and ±100 for the full control effect
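qHTS, 1536-well: enzyme/substrate mix, compound by pin tool, 5 microM ATP final; RT 60 min; ADP-Glo reagents 1 (45 min) then 2 (30 min); luminescence.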
Rango-impB inh: qHTS Assay for Inhibitors of Rango (Ran-regulated importin-beta cargo) - Importin beta complex formation; Importin subunit beta-1 (Homo sapiens), Q14974; Rango CFP/YFP FRET sensor + importin beta, 45 min; Potency, µM (series often up to 92.2 µM), for inactives: at the top dose inhibition of complex formation; 0.031% of 340,000 active; AID 540263, 2011; calls by dose curve;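 also: potency is read from the fitted curve at half-maximal effect; 0% = DMSO wells and 100% = buffer wells lacking importin beta; nearly all actives have a fitted effect of over 15% in size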
Target sequence (Q14974 whole entry, looked up): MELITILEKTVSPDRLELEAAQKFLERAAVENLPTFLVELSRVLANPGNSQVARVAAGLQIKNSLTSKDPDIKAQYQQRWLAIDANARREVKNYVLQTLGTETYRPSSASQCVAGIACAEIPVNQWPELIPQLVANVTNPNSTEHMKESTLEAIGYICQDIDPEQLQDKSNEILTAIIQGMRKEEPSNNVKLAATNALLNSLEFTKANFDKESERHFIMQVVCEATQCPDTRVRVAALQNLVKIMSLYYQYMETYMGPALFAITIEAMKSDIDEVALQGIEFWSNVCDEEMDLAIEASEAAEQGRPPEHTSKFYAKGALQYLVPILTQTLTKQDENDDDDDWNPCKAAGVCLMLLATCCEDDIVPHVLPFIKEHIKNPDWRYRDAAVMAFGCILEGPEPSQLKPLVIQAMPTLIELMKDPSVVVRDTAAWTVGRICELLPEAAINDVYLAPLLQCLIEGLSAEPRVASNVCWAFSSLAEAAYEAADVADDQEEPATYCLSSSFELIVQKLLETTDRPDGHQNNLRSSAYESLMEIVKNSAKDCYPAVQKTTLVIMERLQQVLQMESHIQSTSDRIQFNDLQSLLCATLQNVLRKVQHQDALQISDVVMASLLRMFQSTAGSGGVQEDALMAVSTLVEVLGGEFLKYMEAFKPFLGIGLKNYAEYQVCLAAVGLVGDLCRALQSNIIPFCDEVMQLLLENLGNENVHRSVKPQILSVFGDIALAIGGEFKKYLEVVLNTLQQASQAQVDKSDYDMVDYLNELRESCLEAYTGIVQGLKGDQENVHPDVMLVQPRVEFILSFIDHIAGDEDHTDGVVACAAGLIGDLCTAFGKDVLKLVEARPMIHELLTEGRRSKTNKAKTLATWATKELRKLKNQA
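FRET biosensor Rango (snurportin 1 IBB between N-terminal EYFP and C-terminal Cerulean), 50 nM in PBS/1 mM DTT/0.02% Tween-20/0.1% BSA, preincubated 5 min RT with compound; 0.125 microM importin beta added, 45 min RT, CFP/YFP FRET ratio read.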
Active calls of the source: *. Unless noted, calls follow the shape of the dose curve; as a rule, active = well fitted curve in the direction sought with a large enough effect; inconclusive = small, poorly fitted or top-dose-only effect, or another doubt; inactive = no such curve, though single readings can be large; an effect the other way counts as inactive or inconclusive.

COc1cccc([C@@H]2Oc3ccc(OC)cc3C(=O)[C@H]2OC(=O)NCCc2ccc(OC)c(OC)c2)c1 was read as VDR inh 6%.
`COc1cc(NC(=O)c2ccc(-c3nc(CSc4ccccc4)c(C)o3)cc2)cc(OC)c1` gave GCN5L2 inh -7% and VDR inh 14%.
For CCOC(=O)c1cc(-c2ccccc2)sc1NC(=O)c1ccc(OC)c(OC)c1 the results were Rango release inh 6%, GCN5L2 inh 33%, PLK1 PBD inh 4.7µM*, VDR inh 79µM*, PI5P4Ka inh inconclusive and Rango-impB inh 12%.
Screening CC(C)(C)C(=O)CSc1ncnc2sc3c(c12)CCC3 returned Rango release inh 0%, GCN5L2 inh -8%, PLK1 PBD inh -2%, VDR inh -1%, PI5P4Ka inh 17 and Rango-impB inh -1%.
Screening CCC(C)Sc1oc(-c2ccco2)nc1S(=O)(=O)c1ccc(Cl)cc1 (stereo unspecified) returned GCN5L2 inh -15% and VDR inh -6%.
Screening Cn1nc(-c2ccc(F)cc2)nc2c(=O)n(C)c(=O)nc1-2 returned VDR inh -4%.
For CCCSc1nc(O)c(C(c2ccc(OC)c(O)c2)c2c(O)nc(SCCC)n(C)c2=O)c(=O)n1C the results were Rango release inh -15%, GCN5L2 inh -1%, PLK1 PBD inh 9.5µM*, VDR inh 35µM*, PI5P4Ka inh -5 and Rango-impB inh 10%.
c1csc(CNc2cc(-c3ccoc3)ncn2)c1 was read as GCN5L2 inh -12% and VDR inh 20µM*.
For Oc1c(Br)cc(Br)cc1/C=N/N1CCN(Cc2ccccc2)CC1 the results were Rango release inh -7%, GCN5L2 inh -3%, PLK1 PBD inh -4%, VDR inh 9%, PI5P4Ka inh 5 and Rango-impB inh -3%.
CC1CCN(CCCCOc2ccc(C(=O)c3ccccc3)cc2)CC1 was read as Rango release inh -19%, GCN5L2 inh -26%, PLK1 PBD inh 27µM*, VDR inh -16%, PI5P4Ka inh -1 and Rango-impB inh 0%.
`CCNC(=O)c1sc(=S)n(-c2ccc(C)cc2)c1N` gave Rango release inh 37%, GCN5L2 inh -2%, PLK1 PBD inh inconclusive, VDR inh -24% and Rango-impB inh 1%.
For Cc1ccc2scc(N3CCN(c4ccc(F)cc4)CC3)c(=O)c2c1 the results were GCN5L2 inh -12% and VDR inh 4%.
For CCn1c(=O)c2sccc2n2c(CCC(=O)Nc3ccc(C(C)C)cc3)nnc12 the results were GCN5L2 inh -3% and VDR inh -9%.
Screening Cc1ccc(-c2cc(C(=O)Nc3ccc(S(=O)(=O)Nc4onc(C)c4C)cc3)c3ccccc3n2)cc1 returned Rango release inh -16%, GCN5L2 inh inconclusive, PLK1 PBD inh 34µM*, VDR inh -6%, PI5P4Ka inh -13 and Rango-impB inh 3%.
`COc1cc(OC)c(C(=O)C=Cc2ccc(OC)c(OC)c2)c(OC)c1` gave Rango release inh 23%, PLK1 PBD inh -16%, VDR inh 27%, PI5P4Ka inh 0 and Rango-impB inh 4%.
For CCSc1nnc(NC(=O)C2CCCN(S(=O)(=O)c3cnc[nH]3)C2)s1 (stereo unspecified) the results were Rango release inh 23%, GCN5L2 inh -1%, PLK1 PBD inh 30µM*, VDR inh -4%, PI5P4Ka inh -10 and Rango-impB inh -1%.
`Cc1cccc(OCC(O)CN2C(C)(C)CC(O)CC2(C)C)c1` (stereo unspecified) gave Rango release inh 6%, PLK1 PBD inh 9.5µM*, VDR inh -8%, PI5P4Ka inh -3 and Rango-impB inh 3%.
For O=C(Nc1ccc(Cc2ccc(NC(=O)C3CC3)cc2)cc1)C1CC1 the results were Rango release inh 0%, GCN5L2 inh -2%, PLK1 PBD inh 27µM*, VDR inh -6%, PI5P4Ka inh -7 and Rango-impB inh -1%.
For CN(C)C(=O)c1ccc(-c2nc(-n3ccnc3)c3ccccc3n2)cc1 the results were GCN5L2 inh -3% and VDR inh -19%.
COc1ccccc1CNc1nc(-c2cc(C)n(C)c2C)cs1 was read as Rango release inh -13%, GCN5L2 inh -11%, PLK1 PBD inh inconclusive, VDR inh 24%, PI5P4Ka inh -72* and Rango-impB inh -1%.
For Cc1ccc(Cl)cc1N1CCN(C(=O)COc2cc(=O)n(C)c3ccccc23)CC1 the results were GCN5L2 inh -1% and VDR inh 0%.
For O=C(NCc1ccccn1)c1nc(-c2cccs2)no1 the results were Rango release inh -8%, GCN5L2 inh -7%, PLK1 PBD inh 27µM*, VDR inh -9%, PI5P4Ka inh 0 and Rango-impB inh -3%.
Cc1ccc(C(=O)NCC(c2ccco2)S(=O)(=O)c2ccc(Cl)cc2)cc1C (stereo unspecified) was read as GCN5L2 inh -1% and VDR inh 0%.
COc1ccc(C(=O)c2cn(CC(=O)Nc3ccc4c(c3)OCCO4)c3ccc(OC)cc3c2=O)cc1 was read as GCN5L2 inh -4% and VDR inh -14%.
